Bioassay records as filed in PubChem BioAssay.
Hits are enriched below; roughly 18% of the tested compounds scored in any of these assays.
DT40 TDP1 no CPT: qHTS for Inhibitors of human tyrosyl-DNA phosphodiesterase 1 (TDP1): qHTS in cells in absence of CPT | DT40 Tdp1-/- hTDP1 cells, no CPT, ATP luminescence, 48 h | Potency, µM (highest dose often 46.2 µM), without a hit: top-dose activity change, negative = growth inhibition, usual class: inhibitors | 420,000 tested, 15% active | AID 686978, 2013; further: potency means the concentration at half of the fitted maximal effect; nearly all actives have a fitted effect of over 55% in size
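Growth of hTDP1-complemented DT40 Tdp1-knockout cells is measured by ATP luminescence after at least 48 hr compound exposure at 37 °C, with DMSO substituting for the 20 nM CPT used in the parallel screen.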
Six1-Eya2 blk: Six1/Eya2 interaction inhibition; Q15475+O00167; AlphaScreen GST-Six1/His-Eya2 binding, biochemical; stronger effect = lower value; activity change, % (concentration not given with the values); 360,000 tested, 0.56% active; AID 651725; in the data active means activity change below about -65%; inconclusive means mostly about -30% to -63%
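AlphaScreen with GST-Six1 and His-Eya2 (5X mix: 250 nM and 500 nM), glutathione donor and nickel acceptor beads; buffer 50 mM Tris pH 8.0, 300 mM NaCl, 1 mM TCEP; 1 h at 37 C in the dark.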
IL-1B inflam inh: inflammasome signaling inhibition, IL-1 beta readout; THP-1 LPS/ATP IL-1B secretion, AlphaLISA, 16 h; stronger effect = lower value; activity change, % at 57.5 µM; 360,000 tested, 4.7% active; in the data active means activity change below about -50%; inconclusive means mostly about -30% to -49%
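Secreted IL-1B measured by AlphaLISA bead assay after 16 h compound exposure of THP-1 cells; compounds (final up to 57.5 uM) added 1 h before LPS (250 ng/mL) and ATP (1.25 mM) stimulation; lower signal means less secretion.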
TDP1 inh: inhibitors of human tyrosyl-DNA phosphodiesterase TDP1; Q9NUW8; recombinant TDP1, AlphaScreen DNA substrate cleavage; Potency, µM (top dose mostly 130 µM), inactives show top-dose activity change, negative = inhibition, hits mostly inhibitors; 350,000 tested, 0.28% active; AID 485290; further: potency means the concentration at half of the fitted maximal effect; nearly all actives have a fitted effect of over 40% in size
Target sequence (Q9NUW8 whole entry, looked up): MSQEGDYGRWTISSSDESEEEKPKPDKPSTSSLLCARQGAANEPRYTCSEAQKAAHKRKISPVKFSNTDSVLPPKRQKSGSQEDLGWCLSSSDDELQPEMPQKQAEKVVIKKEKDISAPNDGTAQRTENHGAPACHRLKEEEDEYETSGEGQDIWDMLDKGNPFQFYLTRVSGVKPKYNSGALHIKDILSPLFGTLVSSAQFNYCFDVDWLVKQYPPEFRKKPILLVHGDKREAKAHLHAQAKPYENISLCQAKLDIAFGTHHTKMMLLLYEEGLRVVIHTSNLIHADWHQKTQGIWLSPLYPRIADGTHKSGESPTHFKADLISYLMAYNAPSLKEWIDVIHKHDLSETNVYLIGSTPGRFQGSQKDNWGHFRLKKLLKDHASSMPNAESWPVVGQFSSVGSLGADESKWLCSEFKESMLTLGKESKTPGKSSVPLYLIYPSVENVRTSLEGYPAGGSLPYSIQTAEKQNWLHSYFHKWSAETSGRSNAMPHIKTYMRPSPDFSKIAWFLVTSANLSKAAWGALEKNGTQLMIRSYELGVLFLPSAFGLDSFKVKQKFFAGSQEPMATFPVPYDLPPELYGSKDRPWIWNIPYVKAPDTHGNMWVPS
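E. coli-derived human Tdp1, 1 nM final. Cpd preinc 15 min RT; substrate 15 nM final, 5 min RT; AS bead mix 10 ug/ml final, 10 min RT. Signal loss = tyrosine-FITC cleavage. No-enzyme wells = max signal.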
TDP1 cell CPT: DT40-hTDP1 cell growth loss with CPT. 420,000 tested, 12% active. Potency, µM (titrated, usually from 46.2 µM), inactives show at the highest dose activity change, negative = growth inhibition, hits mostly inhibitors. chicken DT40 Tdp1-/-;hTDP1 cells + 20 nM CPT, ATP luminescence, 48 h. AID 686979; further: potency means the concentration at half of the fitted maximal effect; nearly all actives have a fitted effect of over 55% in size
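Chicken DT40 Tdp1-/- cells stably complemented with human TDP1 were seeded at 400 cells/well in medium containing 20 nM camptothecin, exposed to pin-transferred compounds, and grown at 37 °C for at least 48 hr. Viability was read as ATP luminescence.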
CtBP-E1A blk: CtBP/E1A binding inhibition; AlphaScreen GST-E1A/His-CtBP binding, 1536-well; stronger effect = lower value; activity change, % (test concentration not listed); 340,000 tested, 0.49% active; AID 651724; in the data active means activity change below about -65%; inconclusive means mostly about -30% to -63%
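GST-E1A and His-tagged CtBP (125 nM each as 5X stock) were preincubated with pin-transferred compound for 2 h at 37 °C in the dark, then glutathione donor and nickel acceptor beads were added for 1 h before AlphaScreen reading.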
Active calls of the source: *; ? = inconclusive; nt = not tested or not shown; [ ] = dose if it differs, or a comment. Unless noted, the call rests on the fitted dose curve; in most records, active means well fitted curve in the direction sought with a large enough effect; inconclusive means small, poorly fitted or top-dose-only effect, or another doubt; inactive means no such curve, though single readings can be large; an effect the other way counts as inactive or inconclusive. On the % scale 0 is the no-effect control and ±100 the full control effect.

SMILES | DT40 TDP1 no CPT | Six1-Eya2 blk | IL-1B inflam inh | TDP1 inh | TDP1 cell CPT | CtBP-E1A blk
CCOc1ccc(C2CC(=O)c3c([nH]c(C(=O)OCC4CCCCC4)c3C)C2)cc1 (stereo not drawn) | 18µM* | nt | nt | 1% | ? | nt
COc1ccccc1NC(=O)N(Cc1ccco1)Cc1cc2ccc(C)c(C)c2[nH]c1=O | 4.1µM* | -20 | 2 | 6% | 3.7µM* | -4
CCOC(=O)c1[nH]c(C)c(C(=O)N2CCN(c3ccccc3OC)CC2)c1C | ? | 2 | -6 | -1% | ? | -2
CCOC(=O)C(=CNc1ccc(-c2ccco2)c(Cl)c1)C(=O)OCC | 16µM* | 19 | -12 | 0% | 21µM* | nt
CN1CCC2(CCN3CCc4c(oc5ccccc45)C3C2)N(C)C1=O (stereo not drawn) | nt | nt | nt | -5%[56.1 µM] | nt | nt
CCc1ccccc1Nc1cc(C(=O)NCc2ccc(C)cc2)c2ccccc2n1 | ? | nt | nt | -2% | 21µM* | nt
CCOc1ccc(Br)cc1S(=O)(=O)Nc1ccc(NC(=O)c2ccccc2C)cc1 | -12% | -10 | -2 | -2% | -14% | -11
Cc1cc2n(n1)SC(Nc1ccccc1)N2 (stereo not drawn) | 6% | -1 | -9 | 6% | 2% | 5
O=[N+]([O-])c1ccc(N/N=C/c2c[nH]c3ccccc23)c(S(=O)(=O)Nc2ccc(Cl)cc2)c1 | 23µM* | 1 | -7 | 7% | ? | -2
CN(Cc1ccco1)C(=O)c1cc2c(s1)-c1ccc(Cl)cc1S(=O)(=O)C2 | ? | 2 | -4 | 5% | ? | nt
COc1ccc(C(=O)c2nccc3ccccc23)cc1 | -18% | 3 | -4 | 5% | 0% | 1
COc1cc2cc(C(N)=O)c(N)nc2cc1OC | -8% | -24 | ? | 4% | 2% | -16
O=C(NCc1ccc(F)cc1)C1CCC(CNS(=O)(=O)c2cccs2)CC1 (stereo not drawn) | -29% | -2 | 4 | 12% | 4% | -1
Cc1cc2c3c(c1C)C1(C(=O)N3C(C)(C)CC2C)C(C#N)=C(N)Oc2n[nH]c(C)c21 (stereo not drawn) | 23µM* | -4 | -19 | 11% | ? | 10
CCN1CCN(C(c2ccc(C(F)(F)F)cc2)c2ccc3cccnc3c2O)CC1 (stereo not drawn) | 16µM* | -86* | -74* | nt | ? | -1
COc1cccc(OCC(O)CN2CCC(Cc3ccccc3)CC2)c1 (stereo not drawn) | 18µM* | -11 | ? | 5% | ? | -3
CC(C)(C)NC(=O)NC(=O)CN1C(=O)NC(C)(c2ccccc2)C1=O (stereo not drawn) | ? | -2 | 13 | 5% | -24% | 3
Cc1ccc(-n2c(-c3cnccn3)n[nH]c2=S)c(Br)c1 | 9% | 3 | 49 | nt | ? | 8
O=C(O)/C=C/c1ccc2ccccc2n1 | -27% | 0 | -71* | 2% | ? | 8
Cc1cccc(NC(=O)C2CCN(S(=O)(=O)c3ccc4c(c3)CCCN4C(=O)C3CCC3)CC2)c1 | ? | nt | nt | 7% | ? | nt
CC(=O)c1cccc(NC(=O)c2nc3ccccc3n(C)c2=O)c1 | 10µM* | nt | nt | 2% | 15µM* | nt
O=C(CCn1c(=O)c2ccccc2n(Cc2ccc(F)cc2Cl)c1=O)NCc1ccc2c(c1)OCO2 | ? | nt | nt | 8% | -1% | nt
N#Cc1c(N2CCN(c3ccc([N+](=O)[O-])cc3)CC2)[n+](=O)c2ccc(Cl)cc2n1[O-] | 1.2µM* | 4 | -2 | nt | 0.46µM* | 0
Cc1cc2nc(-c3ccc(SCC(=O)Nc4nccs4)nc3)[nH]c2cc1C | 16µM* | 0 | -15 | 2% | 16µM* | -3
Cc1ccc(CNC(=O)c2cnc(N3CCCC3)nc2C)cc1 | -25% | nt | nt | 4% | 2% | nt
SMILES | DT40 TDP1 no CPT | Six1-Eya2 blk | IL-1B inflam inh | TDP1 inh | TDP1 cell CPT | CtBP-E1A blk
COc1cc(C(=S)N2CCOCC2)ccc1OC(=O)Cc1ccc(F)cc1 | -26% | -18 | 1 | 1% | -17% | 0
Cc1oc(-c2cc(F)ccc2F)nc1CN1CCC(C(=O)N2CCOCC2)CC1 | 16% | 1 | 19 | 3% | 13% | 7
Nc1nc(NCCO)nc(N2CCCCCC2)c1[N+](=O)[O-] | -4% | 2 | -17 | nt | -5% | 3
COc1ccc(-c2cccc3c2OC(CNC(=O)c2ccc4c(c2)OCO4)C3)nn1 (stereo not drawn) | -16% | nt | nt | nt | 17%[9.04 µM] | nt
COc1ccc(Nc2nnc(-c3ccc(C)c(S(=O)(=O)NCCO)c3)c3ccccc23)cc1C(N)=O | -4% | nt | nt | 0%[12.3 µM] | 5% | nt
C=CCSc1nnc(NC(=O)CSCc2c(C)noc2C)s1 | -17% | 35 | 25 | 2% | 2% | 0
CC(=O)Nc1ccc(NC(=O)COc2ccc(Cl)cc2Cl)cc1 | -22% | 3 | 0 | nt | ? | -3
CC(C)(C)C1CCC(C(=O)Nc2ccccc2N2CCOCC2)CC1 (stereo not drawn) | ? | 3 | 4 | -4%[56.1 µM] | ? | 11
COc1ccc(CNC(=O)CCC2N=C3c4ccccc4N=C(SCc4ccc(F)cc4)N3C2=O)cc1 (stereo not drawn) | 23µM* | nt | nt | 2% | ? | nt
COc1ccccc1/C=C/C=N/n1c(-c2ccccc2)n[nH]c1=S | 21µM* | 3 | 26 | 8% | ? | -3
O=C(C[n+]1ccccc1)c1ccc(I)cc1 | ? | nt | nt | nt | -20% | nt
COc1cc(OC)c2c(-c3cccc(/C=C/c4ccc(F)cc4)c3)cc(=O)oc2c1 | 18µM* | 8 | 3 | 0%[56.1 µM] | 21µM* | 1
Cc1ccc(-c2cc(C(=O)N/N=C/c3c(C)nn(C)c3C)c3ccccc3n2)cc1C | 10µM* | -10 | -51* | -1% | 12µM* | -6
Cc1cccc(NC(=O)CCc2c(C)nn(-c3ccc(N4CCOCC4)nn3)c2C)c1 | -27% | 0 | -6 | 7% | -29% | 0
COc1ccccc1Nc1ncnc2c1nc1n2CCCC1 | 8.2µM* | nt | nt | 4% | 7.3µM* | nt
Nc1nc(NCc2ccccc2Cl)n(-c2ccccc2)n1 | -5% | 4 | -3 | nt | 1% | 2
O=S(=O)(NCCc1csc2nc(-c3ccc(Cl)cc3)nn12)c1cccs1 | 15µM* | nt | nt | 3% | 18µM* | nt
COc1cccc(NC(=O)C2CCN(S(=O)(=O)c3ccc(N4CCCC4=O)cc3)CC2)c1 | ? | -14 | 18 | nt | 15µM* | 5
CCOC(=O)C(Sc1cc(-c2ccccc2)nc2ncnn12)C(C)=O (stereo not drawn) | 18µM* | -9 | -19 | nt | ? | -7
CCOC(=O)c1ccccc1NC1c2ccccc2C(=O)N1c1ccc(C)cn1 (stereo not drawn) | 18µM* | -2 | -6 | 3% | ? | 2
COc1ccc(Br)cc1C(=O)NC(=S)Nc1ccc(CN2CCOCC2)cc1 | 13µM* | -22 | -68* | 8% | 18µM* | ?
